Bioassay records: PubChem BioAssay, several laboratories
rCAG RNA binder = r(CAG) repeat RNA binding; hit rate 1.3% among 370,000; TO-PRO-1 dye displacement fluorescence; inhibition, % at 3 µM;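 active = inhibition above the plate cutoff, the mean of all test compounds on that plate plus 3 SD, cut at about 35% in these data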;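 also: 0% = DMSO alone and 100% = 100 µM mitoxantrone as full dye displacement; higher means more dye released from RNA so lower well fluorescence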
aDG glyco act = alpha-DG glycosylation activation | Pro5-aDG cells, alpha-DG glycosylation AlphaScreen (IIH6); 0% Pro5, 100% B10-LARGE cell signal | activation, % at 10 µM | hit rate 0.22% among 360,000 | AID 624168;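 active = activation of at least 8% versus controls, or a plate z-score of at least 8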;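 also: Pro5 are CHO cells carrying HIG-tagged alpha-DG that lacks glycosylation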
PHOSPHO1 inh = PHOSPHO1 (human) inhibition. Q8TCT1. AID 1565. inhibition, % at 13.3 µM. hit rate 1.1% among 290,000. recombinant PHOSPHO1, absorbance phosphatase assay; in the data active = inhibition above about 60%
Target sequence (Q8TCT1 whole entry, looked up): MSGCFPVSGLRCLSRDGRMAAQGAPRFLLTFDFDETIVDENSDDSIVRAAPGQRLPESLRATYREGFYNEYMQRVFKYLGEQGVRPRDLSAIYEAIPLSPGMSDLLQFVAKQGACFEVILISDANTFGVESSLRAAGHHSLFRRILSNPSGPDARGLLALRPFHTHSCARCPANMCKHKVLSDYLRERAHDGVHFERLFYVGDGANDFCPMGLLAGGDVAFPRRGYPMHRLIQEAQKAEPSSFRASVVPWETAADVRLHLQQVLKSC
A3G deaminase = APOBEC3G (human) deaminase inhibition | hit rate 0.28% among 330,000 | recombinant A3G, ssDNA deamination FAM/TAMRA fluorescence | inhibition, % at 20 µM | AID 493012;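 active = inhibition of at least 40% at 20 µM, with no more than 30% in the related APOBEC3A deaminase screen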;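 also: plate controls were DMSO wells with A3G for no effect and wells lacking A3G enzyme for full effect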
ALR inh = blocks human ALR sulfhydryl oxidase activity; purified ALR, DTT oxidation, H2O2 HRP-luminol luminescence; P55789; inhibition, % (concentration not given with the values); AID 485317; hit rate 3.8% among 290,000;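 active = mean replicate inhibition above about 79%, with every replicate also reaching it, limit read from the data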
Target sequence (P55789 whole entry, looked up): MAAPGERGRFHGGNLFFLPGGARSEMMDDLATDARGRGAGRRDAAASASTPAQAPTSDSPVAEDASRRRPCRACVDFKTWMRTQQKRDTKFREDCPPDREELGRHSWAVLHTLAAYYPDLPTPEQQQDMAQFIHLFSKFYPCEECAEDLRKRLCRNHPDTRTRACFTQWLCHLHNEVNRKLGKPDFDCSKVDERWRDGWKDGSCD
APOBEC3A inh = human APOBEC3A DNA deaminase inhibition. P31941. recombinant A3A, FAM/TAMRA ssDNA deamination fluorescence. inhibition, % at 20 µM. hit rate 0.41% among 330,000;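 active = at least 40% inhibition at 20 µM here, with at most 30% in a related deaminase screen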;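 also: plate controls were A3A with DMSO for no effect and wells lacking A3A enzyme for full effect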
Active calls of the source: *; ? = inconclusive; / = no result given. Rows were chosen to be rich in hits. Some 5.4% of all compounds tested hit in one or more screens of this group.

SMILES	rCAG RNA binder	aDG glyco act	PHOSPHO1 inh	A3G deaminase	ALR inh	APOBEC3A inh
C/C(=N\Nc1nccnc1Cl)c1ccc(F)cc1	-2	0	49	-7	2	-2
CSc1nccn1CC(=O)Nc1ccc(F)cc1	1	0	-32	-1	98*	1
C[C@@H]1[C@@H](O)C[C@@]2(C[C@H](O)c3cc(F)ccc3O2)O[C@H]1c1ccccc1Cl	-1	/	/	/	/	/
C=C(C(=O)c1ccccc1)C(C)C(=C)C(=O)c1ccccc1	-2	0	2	/	87*	/
CC1C2CCC(C2)C1OC(=O)c1ccccc1C(=O)O (configuration not stated)	0	0	/	/	/	/
CC1(c2nnnn2Cc2ccccc2)CCCCC(=O)N1Cc1cccs1 (configuration not stated)	0	/	/	/	/	/
O=C(Nc1ccccc1[N+](=O)[O-])NC1CCCCN(Cc2cccc(Cl)c2)C1=O (configuration not stated)	0	/	/	/	/	/
CCCCc1c(-c2ccccc2OC)ncn1C(C)c1ccc(Cl)cc1 (configuration not stated)	0	/	/	/	/	/
Cc1ccc(C(=O)NC(=S)NNC(=O)c2ccc([N+](=O)[O-])cc2)cc1	-1	0	-67	-5	99*	-9
O=C(NC(=S)NNC(=O)c1ccccc1O)c1ccccc1	8	1	-46	-7	8	-4
CC(=O)N1CCCN(C(=O)CCn2nnc3ccccc32)CC1	3	/	/	/	/	/
CCN(CC)c1ccc(C=C2C(=O)OC3(CCCCC3)OC2=O)cc1	-4	0	30	-12	?	-4
COCCn1nnnc1CN(CCc1ccccc1)Cc1cc2ccc(C)cc2[nH]c1=O	-8	0	66*	-1	/	2
CN(Cc1ccccc1)S(=O)(=O)c1cccc(C(=O)OCc2ccccc2)c1	2	/	/	/	/	/
C(=CCSc1ccccn1)CSc1ccccn1	-1	/	/	/	/	/
COc1ccc(S(=O)(=O)N/N=C(/C)c2ccncc2)c(OC)c1	-2	0	3	-6	81*	-3
COc1cccc(CNC(=O)COC(=O)c2ccc(N3CCCC3=O)cc2)c1	-1	0	/	/	/	/
COc1ccc(S(=O)(=O)N(CC(=O)Nc2ccc3c(c2)OCO3)c2ccccc2OC)cc1	5	0	9	-4	-6	-3
c1cn2cc(-c3ccc4c(c3)OCO4)nc2s1	-2	0	68*	-11	95*	-3
Cc1cccc(-c2nnc(SCC(=O)Nc3cccc4ccccc34)n2Cc2ccco2)c1	4	/	/	/	/	/
O=c1oc2ccccc2cc1-c1csc(NN=C2CCCCC2)n1	27	0	-122	-8	87*	-3
COc1ccc(C=Nc2ccc3[nH]ncc3c2)c(O)c1	-4	1	-3	-3	90*	0
Cc1ccccc1NC(=O)Cn1nnc(-c2ccncc2)n1	2	/	/	/	/	/
Cc1cc(NC(=O)CSc2ncnc3sccc23)no1	0	0	20	-5	-20	2
C[C@H](CO)N1C[C@H](C)[C@@H](CN(C)S(C)(=O)=O)OCc2cn(nn2)CCCC1=O	1	/	/	/	/	/
SMILES	rCAG RNA binder	aDG glyco act	PHOSPHO1 inh	A3G deaminase	ALR inh	APOBEC3A inh
CN(Cc1ccccc1)C(=O)OCc1cn(Cc2ccc(F)cc2)nn1	-1	/	/	/	/	/
COc1ccc(-c2nc(CSCC(=O)NCC3CCCO3)c(C)o2)cc1OC (configuration not stated)	-3	0	28	-5	98*	-1
O=C(NCc1ccccn1)c1ccc2c(c1)N(Cc1ccccc1)CCS2	-1	0	6	-1	98*	6
CC(=O)c1cccc(NC(=O)C2(C)Cc3c(-c4ccccc4)ccnc3O2)c1 (configuration not stated)	1	0	/	/	/	/
CC(C)/C=C(/C(=O)c1ccc(Cl)cc1Cl)n1cncn1	-2	0	24	-3	97*	0
COCCOC(=O)C1=C(C)NC2=C(C(=O)CCC2)C1c1cc2c(cc1Br)OCO2 (configuration not stated)	0	0	-6	-7	-11	-1
CC(=O)c1cccc(NC(=O)CSc2nc(=O)n(CCN3CCOCC3)c3c2CCC3)c1	-4	0	/	1	-416	2
Oc1cc(O)c2c(c1)O[C@H](c1ccc(O)c(O)c1)[C@H](O)C2	1	0	31	3	99*	2
CCN(CC)c1ccc(NC(=O)c2c(OC)cccc2OC)c(C)c1	-4	0	-36	-6	99*	-1
CN1c2ccsc2C(O)=C(C(=S)Nc2ccc(F)c(Cl)c2)S1(=O)=O	67*	0	92*	-1	18	-3
c1ccc2c3c([nH]c2c1)-c1[nH]ncc1CC3	14	0	39	1	98*	-3
CCN(C(=O)Cn1cc(C(=O)C(=O)N2CCOCC2)c2ccccc21)c1ccccc1	-4	0	73*	-7	-2	-3
COC(=O)Cc1[nH]n(-c2nc3ccccc3s2)c(=O)c1C(C)=O	10	0	24	-5	98*	-2
COCCCNCCCCOc1ccc(Br)cc1C	3	4	-6	-2	-19	3
Cc1ccc(/C=N/Nc2cc(C)nc(N3CCOCC3)n2)cc1	-3	0	6	-5	2	-3
Cc1ccc(NC2CCCN(C(=O)CCN3CCOCC3)C2)cc1C (configuration not stated)	-6	0	42	1	99*	-6
Cc1ccc(S(=O)(=O)N2[C@@H](c3cccc(Cl)c3)C(C(=O)O)=CC[C@H]2c2ccc(Cl)cc2)cc1	10	0	/	-8	4	-1
C=CCn1c(-c2cc(-c3ccccc3)sc2N)n[nH]c1=S	13	0	-58	0	93*	0
C=CCNC(=O)c1ccccc1S(=O)c1ccccc1C#N (configuration not stated)	5	0	11	-2	99*	-2
CC(C)N1C(=O)CC(Nc2ccc(N3CCOCC3)cc2)C1=O (configuration not stated)	10	0	15	0	99*	0
O=C1CCCN1CCCNC(=S)Nc1ccc(Nc2ccccc2)cc1	-2	0	23	-5	99*	2
CC(C)(C)NC(=O)C(c1cccc2ccccc12)n1c(=O)c(-c2ccco2)nc2ccccc21 (configuration not stated)	44*	0	/	/	/	/
Nc1nc2ccc([N+](=O)[O-])cc2[nH]1	2	0	-10	-1	0	2
CS(=O)(=O)c1ccc(S(=O)(=O)NCC2CCN(C(=O)C(=O)c3cc4ccccc4o3)CC2)cc1	5	/	/	/	/	/
Cc1cccc(/C=N/c2sc3c(c2C(=O)OC(C)(C)C)CCN(C)C3)c1O	0	0	2	0	21	0
SMILES	rCAG RNA binder	aDG glyco act	PHOSPHO1 inh	A3G deaminase	ALR inh	APOBEC3A inh
Cc1snc2sc(C(=O)c3ccc(Br)cc3)c(N)c12	-1	0	86*	-5	-17	-3
COc1cc(N)c(Cc2nccc3cc(OC)c(OC)cc23)cc1OC	9	0	37	-6	88*	-5
Clc1ccc(OCCSCc2nc3ccccc3[nH]2)cc1	5	1	69*	-12	-1	-6
COC(=O)c1cc2c(c3c4cc(C)ccc4n(S(=O)(=O)c4ccccc4)c13)C(=O)N(Cc1ccc(C(F)(F)F)cc1)C2	7	/	/	/	/	/
O=C(Nc1ccncc1)c1cc(S(=O)(=O)N2CCCC2)ccc1Cl	1	0	/	-6	-18	-6
COc1ccc(-c2nc(CSCC(=O)NC3CCCC3)c(C)o2)cc1OC	-6	0	55	-8	99*	-6
